Laboratory results reported in ChEMBL document CHEMBL1157539, “Thousands of chemical starting points for antimalarial lead identification” (Nature, 2010).

What was measured:
Assay type in all cases: functional
[1] = tested on: Plasmodium falciparum; test: GSK_TCMDC: Inhibition of Plasmodium falciparum 3D7 in whole red blood cells, using parasite LDH activity as an index of growth. Test compounds present at 2uM
[2] = tested on: Plasmodium falciparum; test: GSK_TCMDC: Inhibition of Plasmodium falciparum Dd2 in whole red blood cells, using parasite LDH activity as an index of growth. Test compounds present at 2uM
[3] = tested on: HepG2; test: GSK_TCMDC: Percent inhibition of human HepG2 cell line. Test compounds present at 10uM.

SMILES	Inhibition [1]	Inhibition [2]	Inhibition [3]
CCOC(=O)c1cn(CC)c2cc(N(C)CCc3ccc(OC)c(OC)c3)c(F)cc2c1=O.Cl	92%	96%	9%
COc1ccc2nccc([C@@H](O)CN3CCC(NC(=O)/C=C/c4ccnc5ccccc45)CC3)c2c1	91%	12%	19%
COc1ccc(-c2cc3ncn(CC(=O)N4CCN(c5cccc(OC)c5)CC4)c(=O)c3s2)cc1	84%	26%	49%
CC(NC(C)c1cccc(Cl)c1)C(=O)Nc1cc(C(F)(F)F)ccc1N1CCOCC1 (stereo unspecified)	89%	33%	30%
Cc1ccc2[nH]cc(/C=C/C(=O)NC3CCC(CCN4CCc5ccc(C#N)cc5CC4)CC3)c2c1.Cl (stereo unspecified)	93%	49%	11%
Cc1cccc2nc(-c3ccc(-c4ccc(CN5CCN(CC6CCCN(C)C6)CC5)cc4)cc3)[nH]c12.O=C(O)C(F)(F)F (stereo unspecified)	100%	99%	91%
Cl.N=C(N)Nc1nc(-c2ccc(NC(=N)N3CCC[C@H]3CN3CCCC3)cc2)cs1	82%	66%	6%
CS(=O)(=O)CCNCc1ccc(-c2cc3c(Nc4ccc(OCc5cccc(F)c5)c(Cl)c4)ncnc3s2)[nH]1	99%	95%	5%
CCOC(=O)c1ccc(-c2cnc(N)c(-c3nc4cccc(C)c4[nH]3)c2)cc1	100%	79%	43%
Cc1cc(OCCCN2CCC(NS(=O)(=O)c3ccc(Cl)c(Cl)c3)CC2)c2ccccc2n1	96%	35%	11%
CC(C)CNCc1cccc(-c2ccc(CNC3CCN(Cc4ccccc4)CC3)cc2)c1.O=C(O)C(F)(F)F	100%	99%	44%
CC(C)Oc1cc2c(cc1NS(=O)(=O)c1ccc(-c3ccc(Cl)s3)cc1F)CCN(C)CC2.Cl	99%	1%	23%
CC(C)(C)NC(=O)C(c1ccc(F)cc1)N(C(=O)c1ccc(CN2CCOCC2)o1)c1ccc(C2CCCCC2)cc1 (stereo unspecified)	87%	68%	0%
CCN(CC)CCCC(C)Nc1ccnc2ccc(OC)cc12.Cl.O (stereo unspecified)	100%	0%	7%
Cc1ccc(-n2c(C)nc3c(Nc4ccc(-c5ccncc5)cc4)ncnc32)c(C)c1	99%	99%	38%
Nc1ccc2[nH]cc(C3CCN(CC4CCC(NC(=O)/C=C/c5ccc(Cl)c(Cl)c5)CC4)CC3)c2n1 (stereo unspecified)	100%	93%	18%
Cc1ccc2nc(C)cc(NC(=O)Nc3ccc(N(C)C)cc3)c2c1	100%	41%	12%
O=C(NCCc1ccccc1)N(Cc1ccccc1-c1cccc(CNCCc2ccccc2)c1)C1CCN(Cc2ccccc2)CC1.O=C(O)C(F)(F)F	100%	88%	100%
CC(CN(C)C)C(=O)Nc1ccc(-c2csc(-c3nc4ccccc4[nH]3)c2)cc1 (stereo unspecified)	84%	19%	28%
O=C(Nc1ccc(F)cc1)c1ccc(C(=O)NC2CCN(CC3CCCCC3)CC2)cc1.O=C(O)C(F)(F)F	99%	0%	34%
CC(=O)Oc1c(C2CCN(CCCCNC(=O)c3ccc(NC(=O)c4ccc(Cl)cc4)cc3)CC2)ccc2ccccc12	100%	92%	24%
COc1ccc(C[C@H](N)C(=O)N[C@H]2[C@@H](O)[C@H](n3cnc4c(N(C)C)ncnc43)O[C@@H]2CO)cc1 [PUROMYCIN]	100%	100%	99%
